This is a sample that favours compounds with a hit; in the whole collection about 12% have one here.
BAZ2B block: qHTS Assay for Inhibitors of BAZ2B | Bromodomain adjacent to zinc finger domain protein 2B (Homo sapiens), Q9UIF8 | AlphaScreen BAZ2B-H3K14Ac peptide displacement | Potency, µM (titrated, usually from 114 µM), for the others: top-dose activity change, negative = inhibition, actives largely listed as inhibitors | 360,000 compounds, 4.4% hits | AID 504333, 2011; also: % is scaled to controls: 0 for no effect and ±100 for the full control effect; nearly all actives have a fitted effect of over 60% in size
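AlphaScreen luminescence quantifies BAZ2B engagement of H3K14Ac peptide; the protein and biotinylated peptide are both at 50 nM final, buffer PBS pH 7.4 with 0.01% Tween-20, all steps at room temperature.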
HP1b binding inh: HTS for Inhibitors of HP1-beta Chromodomain Interactions with Methylated Histone Tails | Chromobox protein homolog 1 (Homo sapiens), P83916 | AlphaScreen HP1-beta / biotin-H3K9me3 peptide binding | Potency, µM (doses to about 114 µM), without a hit: at the highest dose activity change, negative = inhibition, usual class: inhibitors | 390,000 compounds, 0.56% hits | AID 540317, 2011; also: nearly all actives have a fitted effect of over 70% in size
Target sequence (P83916 whole entry, looked up): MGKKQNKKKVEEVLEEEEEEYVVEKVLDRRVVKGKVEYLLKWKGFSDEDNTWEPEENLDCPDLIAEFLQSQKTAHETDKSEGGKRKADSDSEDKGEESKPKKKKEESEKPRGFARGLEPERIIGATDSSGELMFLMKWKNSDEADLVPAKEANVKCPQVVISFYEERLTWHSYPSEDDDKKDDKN
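Compound inhibition of the preformed complex between 50 nM HP1-beta and 50 nM biotinylated H3K9me3 peptide was read by AlphaScreen. Buffer was PBS pH 7.4 with 0.01% Tween-20. Incubations ran 30 min at room temperature, with 10 ug/mL donor/acceptor beads.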
L3MBTL1 inh: qHTS Assay for the Inhibitors of L3MBTL1; AlphaScreen L3MBTL1–H3K9me1 peptide binding; Potency, µM (series often up to 57.1 µM), for the others: at the highest dose activity, negative = inhibition, hits mostly inhibitors; 230,000 compounds, 0.66% hits; Lethal(3)malignant brain tumor-like protein 1 (Homo sapiens), Q9Y468; AID 485360, 2010; also: % is scaled to controls: 0 for no effect and ±100 for the full control effect; nearly all actives have a fitted effect of over 60% in size
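AlphaScreen assay: L3MBTL1 (50 nM final) was preincubated 30 min at room temperature with biotinylated H3(1-15)K9me1 peptide (75 nM final), then 30 min with library compounds; streptavidin donor and nickel chelate acceptor beads (10 ug/mL final) added, 30 min dark.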
Sfp inh: qHTS Assay for Inhibitors of Bacillus subtilis Sfp phosphopantetheinyl transferase (PPTase) | 4'-phosphopantetheinyl transferase ffp (Bacillus subtilis), Q9F4F7 | Biochemical Sfp PPTase activity, qHTS | Potency, µM, without a hit: largest response in the series, negative = inhibition, actives largely listed as inhibitors | 310,000 compounds, 3.5% hits;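 also: the enzyme is Sfp with the accession as filed and its product quenches rhodamine fluorescence; 0% = enzyme reaction without inhibitor and -100% = no enzyme wells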
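Step 1, compound plus 15 nM Sfp-PPTase, 15 min, room temperature. Step 2, add rhodamine-CoA (5 uM) and BHQ-2-YbbR (12.5 uM). Step 3, read 525/598 nm fluorescence at 0 and 30 min.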
JMJD2A Tudor inh: qHTS Assay for Inhibitors of JMJD2A-Tudor Domain. Lysine-specific demethylase 4A (Homo sapiens), O75164. AlphaScreen JMJD2A-Tudor / H3K4me3 peptide binding. Potency, µM (doses to about 114 µM), for inactives: at the highest dose activity change, negative = inhibition, most hits filed as inhibitors. 390,000 compounds, 4.4% hits. AID 504339, 2011; also: % is scaled to controls: 0 for no effect and ±100 for the full control effect; nearly all actives have a fitted effect of over 50% in size
G9a inh: qHTS Assay for Inhibitors of Histone Lysine Methyltransferase G9a; Histone-lysine N-methyltransferase EHMT2 (Homo sapiens), Q96KQ7; G9a H3K9 monomethylation, AlphaScreen, 2 h; Potency, µM (highest dose often 102 µM), inactives show at the top dose activity, negative = inhibition, hits mostly inhibitors; 350,000 compounds, 8.8% hits; AID 504332, 2011; also: % is scaled to controls: 0 for no effect and ±100 for the full control effect; nearly all actives have a fitted effect of over 75% in size
Target sequence (Q96KQ7 913-1193 limits assumed): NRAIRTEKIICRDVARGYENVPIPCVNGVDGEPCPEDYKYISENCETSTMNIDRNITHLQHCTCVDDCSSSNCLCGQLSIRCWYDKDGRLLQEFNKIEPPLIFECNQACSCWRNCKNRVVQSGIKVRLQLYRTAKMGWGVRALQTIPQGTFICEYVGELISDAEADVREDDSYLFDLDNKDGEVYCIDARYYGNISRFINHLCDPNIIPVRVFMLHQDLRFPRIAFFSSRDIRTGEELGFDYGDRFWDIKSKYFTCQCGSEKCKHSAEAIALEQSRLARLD
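Using a bead-based AlphaScreen, monomethylated H3K9 product from 2 h room-temperature reactions (G9a 20 nM, peptide 500 nM, SAM 20 uM) was detected with 0.5 ug/mL rabbit anti-H3K9me1 antibody.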
Active calls of the source: *; ? = inconclusive; nt = not tested or not shown; ! = repeats disagree; [ ] = remark or other dose. Calls follow the shape of the dose curve; as a rule, active = well fitted curve in the direction sought with a large enough effect; inconclusive = small, poorly fitted or top-dose-only effect, or another doubt; inactive = no such curve, though single readings can be large; an effect the other way counts as inactive or inconclusive. Potency is read from the fitted curve at half-maximal effect.

SMILES	BAZ2B block	HP1b binding inh	L3MBTL1 inh	Sfp inh	JMJD2A Tudor inh	G9a inh
Cc1cccc(O)c1	nt	nt	nt	2%	nt	29%[59 µM]
COc1ccc(N2CCN(S(=O)(=O)c3ccc4c(c3)CCCC4)CC2)c([N+](=O)[O-])c1	?	?	-18%	12%	?	18µM*
CCC(CO)Oc1cc(NCc2ccc(Cl)cc2)c2ncn(C(C)C)c2c1 (stereo not given)	nt	-21%	-16%	nt	50µM*	nt
Cc1cccc(-n2c3nc(=O)n(C)c(=O)c-3cc3ccc(Cl)cc32)c1C	nt	23%	nt	nt	-18%	-7%[59 µM]
CC(=O)/C=C1\C(=O)N(C)c2ccccc21	nt	nt	nt	nt	nt	8.9µM*
CC1(C(=O)NNC(=O)c2ccc(=O)oc2)CC1Br (stereo not given)	-1%	2%	-25%	19%	-25%	50µM*
S=C1NCCc2ccccc2C1c1ccccc1Cl (stereo not given)	45µM*	-14%	-9%	5%	?	5%[59 µM]
O=C(CN1CCN(c2ccc(O)cc2)CC1)Nc1ccc(SC(F)F)cc1	?	-34%	-1%	35µM*	?	2.2µM*
CSc1ccc(-c2nc3cccc(C)n3c2Nc2ccc(Cl)cc2)cc1	-35%	14%	nt	nt	?	?
COCCCn1c(SCC(=O)Nc2oc(C)c3c(C)n[nH]c(=O)c23)nc2ccccc2c1=O	-1%	19%	-2%	nt	-4%	50µM*
Cc1ccc(CSC2=Nc3ccccc3C3=NC(CCC(=O)NCc4ccco4)C(=O)N23)cc1 (stereo not given)	?	?	-1%	?	-32%	?
N#Cc1c(N)sc(=S)c2c1CCCCC2	50µM*	-49%	?	5µM*	45µM*	4.5µM*
Cc1cc(OCC(=O)Nc2ccc(S(=O)(=O)N3CCN(C)CC3)cc2)cc(C)c1Cl	50µM*	-17%	-5%[11.4 µM]	?	50µM*	?
O=C(O)CCc1ccc(-c2ccc(Cl)cc2)n1CCC(=O)O	-38%	31%	-8%	-14%	-36%	1%[59 µM]
CCOC(=O)c1sc(NCc2ccco2)c(-c2nc3ccccc3s2)c1N	-33%	12%	-13%	?	?	-14%[59 µM]
COc1ccccc1C(=O)NC(=O)COC(=O)c1ccc([N+](=O)[O-])cc1Cl	-5%	10%	-1%	nt	-16%	12%[59 µM]
CC(=O)Nc1ccc(S(=O)(=O)N(C)CC(=O)OC(C)C(=O)NC2CCCCC2)cc1 (stereo not given)	10%	23%	6%	nt	-8%	-2%
c1ccc(Sc2ncccn2)nc1	-2%	17%	7%	-28%	-9%	32µM*
Cc1c(Cc2ccc3c(c2)OCO3)sc(NC(=O)c2cccc3ccccc23)c1C(N)=O	?	?	-3%	35µM*	?	7.1µM*
N#Cc1ccc(CN2CCN(C(=O)CCNS(=O)(=O)c3ccc(F)c(F)c3)CC2)cc1	12%	28%	-1%	nt	7%	?
Cc1cccc(C)c1Nc1nnc(SCc2cc([N+](=O)[O-])cc3c2OCOC3)s1	?	21%	nt	2%	-32%	50µM*
O=C(COC(=O)/C=C/c1ccco1)NCc1ccc(Cl)cc1	-5%	22%	-5%	nt	-5%	7.9µM*
O=C(O)Cc1ccc(NC(=O)c2ccc3c(c2)C(=O)N(Cc2ccco2)C3=O)cc1	-12%	-29%	nt	6%	35µM*	?
Cc1cc(C(=O)Nc2sc3c(c2C#N)CCC3)no1	-31%	1%	0%	6%	-34%	?
O=C(NCCCN1CCCC1=O)c1c(O)nc2sccn2c1=O	-34%	10%	4%	nt	35µM*	-8%
SMILES	BAZ2B block	HP1b binding inh	L3MBTL1 inh	Sfp inh	JMJD2A Tudor inh	G9a inh
COc1ccc(S(=O)(=O)Nc2cc(C(C)C)c(O)cc2C)cc1	-1%	10%	nt	7%	-15%	-27%[12.7 µM]
COC(=O)CCC(=O)OC1(C)C(=O)C2=CN(CCCOC(C)C)C(c3ccc(OC)cc3)=CC2=C(Br)C1=O (stereo not given)	?	-3%	nt	-19%	?	19%[12.7 µM]
CCCCCCCc1cc2c(cn1)C(=O)C(C)(OC(C)=O)C(O)=C2Cl (stereo not given)	nt	nt	nt	1%	nt	nt
COc1cc(/C=C2\SC(c3ccc(C)cc3)=NC2=O)ccc1O	22µM*	?	-14%	22µM*	28µM*	11µM*
CCc1[nH]c(=O)[nH]c1C(C)S(=O)(=O)c1ccc(C)cc1 (stereo not given)	-19%	?	nt	20µM*	-27%	1.6µM*
CCOC(=O)C1CCCN(Cc2cn3c(-c4ccc(Br)cc4)nnc3s2)C1 (stereo not given)	3%	30%[57 µM]	nt	nt	0%	-13%[59 µM]
O=C(NCCSc1ccccc1)c1ccccc1	-3%	51%	nt	5%	1%	-3%[12.7 µM]
Cc1c(C(=O)N2CCN(C(=O)c3ccco3)CC2)sc2nc(-c3ccc(F)cc3)cn12	-21%	31%	-1%	-10%	-22%	40µM*
O=S(=O)(c1ccccc1)c1nc(-c2ccccc2Cl)oc1N1CCCCCC1	-35%	-1%	nt	nt	-29%	?
CCOC(=O)c1c(NC(=O)COc2c(C)cc(Cl)cc2Cl)sc2c1CCCC2	-6%	24%	nt	nt	-5%	-38%[59 µM]
CC1CCCCN1C(=O)COc1ccccc1F (stereo not given)	8%	-5%	8%	20%	56µM*	10%
Brc1ccc(NC(c2ccccc2)c2ccncc2)cc1 (stereo not given)	71µM*	17%	nt	-9%	56µM*	?
CC(C)(NO)/C(=N/O)c1ccc(Br)cc1	?	1%	2%	?	28µM*	32µM*
CC1(C)Cc2c(sc(NC(=O)c3ccccc3)c2C(=O)O)CO1	-35%	-17%	5%	-21%	-4%	45µM*
CNc1ncncc1-c1ccc(C(=O)N(C)C)cc1	nt	nt	nt	-22%	nt	nt
O=C(CN1CCN(c2ccc(Cl)cc2)CC1)Nc1ccc(F)cc1	-12%	31%	-11%	-9%	-19%	-1%[12.7 µM]

Screening results as filed in PubChem BioAssay.
